# Out of some 96,000 compounds screened, about 19,000 (20%) were called active. The list is a sample of the results. Values without a mark were called inactive.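 The calls were made as follows: active = blocking of liver enzyme CYP2C9 beyond about 50% at 5 µM (limit read from the data); inactive = the rest.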
# Molecular target: Cytochrome P450 2C9 (Homo sapiens) (UniProt P11712)
# Experiment: blockers of cytochrome P450 2C9 activity – biochemical, luminescence, ADME assay, primary screen (AID 777)
# Settings: CYP2C9 Supersomes, luciferin-H conversion, at 5 µM, stronger effect = higher value
# Chain of Cytochrome P450 2C9 (Homo sapiens) (P11712 whole entry, looked up): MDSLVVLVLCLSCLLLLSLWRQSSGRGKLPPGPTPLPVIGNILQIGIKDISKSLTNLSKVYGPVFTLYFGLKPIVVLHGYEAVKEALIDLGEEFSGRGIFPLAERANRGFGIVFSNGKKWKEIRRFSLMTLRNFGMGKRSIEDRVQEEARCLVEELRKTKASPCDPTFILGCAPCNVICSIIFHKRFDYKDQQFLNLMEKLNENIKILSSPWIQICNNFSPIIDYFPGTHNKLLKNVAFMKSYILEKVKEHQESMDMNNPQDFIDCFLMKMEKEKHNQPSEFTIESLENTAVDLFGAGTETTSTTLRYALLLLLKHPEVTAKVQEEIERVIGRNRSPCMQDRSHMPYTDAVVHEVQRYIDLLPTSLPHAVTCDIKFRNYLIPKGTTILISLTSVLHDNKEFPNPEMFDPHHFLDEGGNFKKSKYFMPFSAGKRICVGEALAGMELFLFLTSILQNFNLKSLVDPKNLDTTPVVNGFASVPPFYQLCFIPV
row,Compound,inhibition
1,CNC(=S)N1N=C(c2ccccc2)CC1c1ccc(Br)cc1 (centres undefined),69.6% (active)
2,O=C1c2ccccc2C(=O)N1CCc1nn[nH]n1,0.5%
3,O=C(CC(NS(=O)(=O)c1ccc(Cl)cc1)c1ccco1)NC1CCCC1 (centres undefined),18.5%
4,O=C(c1ccco1)N1CCN(C(=O)C2CCCN(S(=O)(=O)c3cccc4nsnc34)C2)CC1 (centres undefined),12.6%
5,COc1cc(/C=N/O)cc(Br)c1OS(=O)(=O)c1ccc(C)cc1,67.9% (active)
6,Cc1n[nH]c(=O)n1-c1ccc(Oc2ccccc2)cc1,0.7%
7,COC(=O)c1[nH]c2ccccc2c1NC(=O)CN1CCCc2ccccc21,88.7% (active)
8,COc1ccc(N2CCN(C(=O)CCc3nc(-c4ccc(C)cc4)no3)CC2)cc1,51.2% (active)
9,CC(=O)N1CCN(c2cccc(C)c2C)CC1,-8.6%
10,Cc1nc(CNS(=O)(=O)c2ccc(Oc3ccccc3)cc2)cs1,39.1%
11,Cc1ccn2cc(-c3nonc3C)cc2c1,15.3%
12,O=[N+]([O-])c1ccc(NCCCN2CCOCC2)c(Cl)c1,6.4%
13,CC(=O)c1cccc(NC(=O)c2ccncc2)c1,68.3% (active)
14,Cc1occc1C(=O)N1CCCc2ccccc21,-1.8%
15,O=C(COC(=O)c1ccccc1SCC(=O)NC1CCCCC1)NC1CCCCC1,12.1%
16,Cc1cccc(NC(=O)c2sc3nc4c(c(-c5ccco5)c3c2N)CCC4)c1,17.9%
17,CCOC(=O)c1sc(NC(=O)CSc2ncccn2)c(C#N)c1C,45.3%
18,COCCOC(=O)C1=C(C)N=c2s/c(=C\c3cccs3)c(=O)n2C1c1cccs1 (centres undefined),41.5%
19,CC(=O)OCc1cc2cc(C)ccc2[nH]c1=O,-8%
20,COC(=O)Cc1nc2ccccc2[nH]1,7.9%

row,Compound,inhibition
1,O=C(C1CCN(S(=O)(=O)c2cccs2)CC1)N1CCCCCC1,34.9%
2,CCc1ccc(-c2nnn(Cc3nn[nH]n3)n2)cc1,23.5%
3,S=c1[nH]nc(CSCc2ccc(Cl)cc2Cl)n1-c1ccccc1,76.5% (active)
4,CN1CCN(C(=O)C2C3C=CC(C3)C2C(=O)O)CC1 (centres undefined),-9.2%
5,COc1ccc(CC(=O)Nc2ccc(-c3nnc(-c4ccccc4)o3)cc2)cc1,19%
6,COc1c(Cl)cc(C(=O)Nc2ccc(Cl)cn2)cc1Cl,-12.2%
7,CCOC(=O)N1CCN(C(=O)c2cc3c(ccc4ccccc43)oc2=O)CC1,45.9%
8,O=c1cc(-c2ccccc2)nc(N2CCCCC2)[nH]1,-5.8%
9,O=C(CCN1C(=O)COc2ccccc21)NCCCN1CCN(c2ccc(F)cc2)CC1,3.9%
10,O=C(COC(=O)CCC(=O)c1cccs1)NCc1ccco1,2.9%
11,CCCCN(CC)CCCNC(=O)CS(=O)(=O)Cc1nc(-c2cccc(OC)c2)oc1C,-5.6%
12,O=c1[nH]n(-c2cccc(Cl)c2)c2ncccc12,-10.7%
13,CCN(CC)S(=O)(=O)c1cccc(C(=O)Nc2ccccc2)c1,38.7%
14,COC(=O)c1sccc1N/N=C(\C)c1ccc(F)c(Cl)c1,9.3%
15,Cc1cc(Nc2ccccc2)n(CCC#N)n1,-12.2%
16,O=C(NNS(=O)(=O)c1ccc(Cl)cc1)C1CCN(Cc2ccccc2)CC1,16.1%
17,Cn1c(=O)c2[nH]c(NCC3CCCO3)nc2n(-c2ccccc2)c1=O (centres undefined),10.1%
18,C=CCNC(=O)c1cc2nc(C3CC3)cc(C(F)F)n2n1,40%
19,Cc1c(-c2ccccc2)nc(N)c(C#N)c1-c1cccs1,29.3%
20,O=C(COc1ccc(Cl)cc1)NCCC1=CCCCC1,40.4%

row,Compound,inhibition
1,O=C(Nc1c(C(=O)N2CCCCC2)cnn1-c1ccccc1)c1ccco1,-0.7%
2,Clc1ccc(C=NC23CN4CN(CN(C4)C2)C3)cc1,1.1%
3,CC1(C)C2CCC1(C)C(OC(=O)CCn1ccnc1)C2 (centres undefined),95.6% (active)
4,Cc1nn(-c2ccccc2)c(CC(C)(C)C(=O)O)c1C(=O)O,-10.3%
5,Cc1ccc(NC(=S)Nc2ncccc2C)c(C)c1,-26.1%
6,CCOc1ccc(OCC)c(NC(=O)CN(C)S(=O)(=O)c2cccc3nsnc23)c1,-23.4%
7,COc1c(C(=O)N2CCCC2)ccc2ccccc12,-19.3%
8,CCCc1nnc(NC(=O)c2cc(OC)cc(OC)c2)s1,21.7%
9,C=C(C)Cn1c(N2CCN(CC)CC2)nc2c1c(=O)[nH]c(=O)n2C,-14.5%
10,O=C(COC(=O)c1ccc(S(=O)(=O)N2CCc3ccccc3C2)cc1)NC(=O)NCc1ccco1,10.9%
11,CCCc1ccc(-c2c(C)sc(NC(=O)c3ccnn3C)c2C#N)cc1,43.6%
12,CCOC(=O)c1cccc(NC(=O)CCn2nnc3ccccc32)c1,53.3% (active)
13,CC1(C)CCCC2=C1CC1C(=O)N(c3ccccc3)C(=O)C1C2 (centres undefined),90.7% (active)
14,COc1ccc(/C(O)=C2/C(=O)C(=O)N(c3nc(C)c(C)s3)C2c2ccco2)cc1 (centres undefined),70.5% (active)
15,Cc1n[nH]c(=S)n1/N=C/c1ccc(Br)o1,4.5%
16,O=S(=O)(c1cccs1)N1CCN(Cc2ccccc2)CC1,69.5% (active)
17,CCCCCCC(=O)Nc1nc(C)c(-c2csc(Nc3cc(Cl)ccc3OC)n2)s1,14.8%
18,N#C/C(=C(\O)CCl)c1nnc2n1CCCCC2,3.8%
19,CCN(CCCNC(=O)C1CCN(S(=O)(=O)c2cnc[nH]2)CC1)c1ccccc1,81.8% (active)

# — PubChem BioAssay AID777 (Sanford-Burnham Center for Chemical Genomics, 2007)
